Screens (PubChem)
Rows were chosen to be rich in hits. Some 6.2% of all compounds tested hit in one or more screens of this group.
HT1080-NT tox: kills 2HG-producing HT-1080-NT fibrosarcoma cells | HT-1080-NT fibrosarcoma viability, CellTiter-Glo ATP luminescence, 48 h | Potency, µM (highest dose often 46.1 µM), for the others: top-dose activity, negative = less viability, hits mostly cytotoxic | 1.6% of 360,000 active;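 note: NT is the 2HG producing partner of a matched IDH1 knockdown line; 0% = DMSO-treated cells and -100% = media-only wells without cells; nearly all actives have a fitted effect of over 55% in size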
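Toxicity toward the 2HG-producing NT line was scored as %Activity, normalised to DMSO and no-cell wells, from CellTiter-Glo luminescence after 48 hours' treatment.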
S2 tox: viability counter-screen for ATXN expression inhibitors; S2 cells (HEK-293 line with an ATXN2-luciferase reporter) viability, CellTiter-Fluor protease fluorescence, 24 h; Potency, µM (highest dose often 56.7 µM), actives largely listed as cytotoxic; 0.49% of 400,000 active; note: nearly all actives have a fitted effect of over 40% in size
KB-3-1 tox: KB-3-1 parental cell cytotoxicity; KB-3-1 viability, CellTiter-Glo ATP luminescence, 72 h; Potency, µM (series often up to 46.1 µM), hits mostly cytotoxic; 1.4% of 400,000 active; AID 1347075; note: % is set by controls: 0 for no effect and ±100 for the full control effect; nearly all actives have a fitted effect of over 60% in size
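KB-3-1 cells, DMEM (no phenol red) + 10% FBS; compound by pin transfer, 72 h, 37 °C. Readout: CellTiter-Glo luminescence after 10 min. Data normalized, curve-fitted.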
ATXN2 expr inh: inhibitors of ATXN2 expression | HEK-293 ATXN2-luciferase reporter, luminescence, 24 h | Potency, µM (doses to about 57 µM), for inactives: at the top dose activity change, negative = inhibition, hits mostly inhibitors | 0.72% of 360,000 active; note: % is set by controls: 0 for no effect and ±100 for the full control effect; nearly all actives have a fitted effect of over 55% in size
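ATXN2-luciferase reporter cells (luciferase flanked by upstream and downstream ATXN2 gene portions) were treated 24 h at 37 °C with compounds at up to 57 uM. SteadyGlo luminescence gave expression; GF-AFC fluorescence gave viability.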
KB-V1 MDR tox: KB-V1 MDR subline cytotoxicity; KB-V1 MDR cells viability, CellTiter-Glo, 72 h; Potency, µM (series often up to 46.1 µM), actives largely listed as cytotoxic; 3.4% of 400,000 active; note: % is set by controls: 0 for no effect and ±100 for the full control effect; nearly all actives have a fitted effect of over 60% in size
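Luminescent ATP read-out (CellTiter-Glo, 10 min) measures survival of drug-selected KB-V1 MDR cells after 72 h, 37 degrees C compound exposure. Medium: phenol-red-free DMEM, 10% FBS. Values from fitted concentration-response curves.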
HT1080 IDH1KD tx: toxicity to HT-1080 IDH1 knockdown cells (counter line); HT-1080 IDH1 knockdown viability, ATP luminescence, 48 h; Potency, µM (top dose mostly 46.1 µM), without a hit: at the highest dose activity, negative = toxicity, hits mostly cytotoxic; 2% of 360,000 active;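 note: 0% = DMSO wells and -100% = cell-free medium wells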
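Knockdown cells (IDH1KD HT-1080) received compounds 2 h after plating at 750 cells/well and were kept 48 h at 37 °C in 5% FBS RPMI. A CellTiter-Glo luminescence read gave % activity for curve fitting.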
An asterisk follows results filed as active; i = inactive; ? = inconclusive; · = not tested or not shown; [ ] = dose if it differs, or a comment. Calls come from the whole dose curve; as a rule, active = well fitted curve in the direction sought with a large enough effect; inconclusive = small, poorly fitted or top-dose-only effect, or another doubt; inactive = no such curve, though single readings can be large; an effect the other way counts as inactive or inconclusive. Potency is the fitted concentration of half-maximal effect.

SMILES	HT1080-NT tox	S2 tox	KB-3-1 tox	ATXN2 expr inh	KB-V1 MDR tox	HT1080 IDH1KD tx
COc1cc(CN2CCN(c3cccc(C)c3C)CC2)cc(OC)c1O	-12%	i	i	-4%	18µM*	0%
COc1ccc(OC)c(NC(=O)c2ccc3c(c2)c(C)c(C)n3Cc2ccc(F)cc2)c1	·	·	i	·	i	·
Cc1cnc(NC(=O)C2CC(=O)N(c3ccc4c(c3)OCCO4)C2)s1 (centres undefined)	0%	i	i	0%	15µM*	-16%
COc1ccc(C(=O)Nc2ccccc2C(=O)N/N=C/c2ccncc2)cc1OC	26µM*	i	?	-18%	?	26µM*
C=CCn1c(-c2ccc(OC)c(OC)c2)n[nH]c1=S	6%	i	?	-6%	16µM*	11%
Nc1c(C(=O)Nc2cccc(C(=O)O)c2)sc2nc3c(cc12)CCCC3	18%	i	i	4µM*	i	13%
CCN(N=O)c1ccc(/C=C2\C=Cc3ccccc32)cc1	·	·	i	·	?	·
Cc1ccc(S(=O)(=O)Nc2ccccc2N2CCCCC2)cc1	?	?	?	-25%	?	?
O=C(Nc1ncc([N+](=O)[O-])s1)c1cccs1	23µM*	?	?	6%	16µM*	21µM*
CC(C)(C)CC(C)(C)N=C1Nc2ccc(Cl)cc2N[C@]12C[C@H]1CCCC(=O)N3CC[C@@H](C2)[C@@H]13	·	·	?	·	21µM*	·
CC1(C)N=C(N)N=C(N)N1c1ccccc1	3.7µM*	i	?	3%	?	1.6µM*
Cc1nc2ccccc2n1CC(O)COC1CCCCC1 (centres undefined)	-6%	i	i	-8%	16µM*	-1%
COc1cc(OC)c(-c2oc3ccccc3c(=O)c2O)c(OC)c1	?	i	8.2µM*	?	?	?
O=C(c1cccc(S(=O)(=O)NCc2ccccc2)c1)N1CCN(c2cccc(C(F)(F)F)c2)CC1	?	i	?	?	16µM*	?
CCOc1ccc2[nH]c(=O)c(CN(CCc3ccccc3)C(=O)N3CCCC3)cc2c1	-3%	?	i	?	i	-5%
Nc1nc2c(ncn2[C@@H]2O[C@H](CNS(=O)(=O)N3CCCC3)[C@@H](O)[C@H]2O)c(=O)[nH]1	12%	i	i	5%	i	18%
O=C(CSc1ccc(-c2ccco2)nn1)c1ccc(F)cc1	17%	i	i	28%	26µM*	-1%
CCN1CCN(c2oc(-c3ccc(COc4ccccc4C)o3)nc2C#N)CC1	·	i	21µM*	-30%	i	·
CCOc1ccccc1C(=O)NC(C(=O)OCn1nnc2ccccc2c1=O)C(C)C (centres undefined)	15%	i	i	·	i	8%
COc1cc(-c2noc(-c3ccc(NCc4cccnc4)c([N+](=O)[O-])c3)n2)cc(OC)c1OC	·	i	i	-7%	26µM*	·
CC(C)COc1cccc(-c2cc(C(=O)N/N=C/c3ccncc3)c3ccccc3n2)c1	-26%	i	?	80%	?	18µM*
S=C(NC1CCCCC1)N(CCc1nc2ccccc2[nH]1)C1CCCC1	-15%	i	?	38%	16µM*	-26%
COc1cccc(NC(=O)c2ccc(S(=O)(=O)NCc3cccnc3)cc2)c1	-19%	i	i	-8%	18µM*	-17%
CCOC(=O)N1CCC(N(C(=O)Nc2ccccc2)C(C)CC)CC1 (centres undefined)	0%	i	i	-5%	15µM*	3%
N=c1c2c(n(Cc3ccc(F)cc3)c3c1CCC3)CCCC2	?	i	?	·	i	?
SMILES	HT1080-NT tox	S2 tox	KB-3-1 tox	ATXN2 expr inh	KB-V1 MDR tox	HT1080 IDH1KD tx
CC(C(=O)Nc1cc([N+](=O)[O-])ccc1Cl)N1CCN(c2ccccc2O)CC1 (centres undefined)	?	i	?	18%	10µM*	?
COc1ccc(NC(=O)c2cc(C(C)C)on2)cc1OC	13%	i	i	33%	21µM*	-2%
CC(=O)N1CCN(C(=O)CSc2ncnc3sc(C)c(C)c23)CC1	8%	i	?	12%	15µM*	8%
COc1ccc(-n2c(-c3ccc(Br)cc3)c[n+]3c2CCc2ccccc2-3)cc1	?	i	2.6µM*	?	i	16µM*
CC(C)N(Cc1nc(-c2ccccc2)no1)C(=O)C(C)(C)C	11%	i	i	-3%	i	9%
c1cc(-c2cc3nc(NC4CCCCC4)ccn3n2)ccc1OCCN1CCOCC1	21µM*	25µM*	?	?	?	21µM*
O=C(CCCn1c(=O)oc2ccccc21)N1CCN(c2ccc(F)cc2)CC1	9%	i	i	-11%	i	7%
COc1cccc(NC(=O)CSc2nc3n[nH]c(C)c3c(=N)n2-c2cccc(OC)c2)c1	?	i	i	3%	i	-10%[9.24 µM]
COc1cc(/C=N/NC(=O)COc2c(C)cc([N+](=O)[O-])cc2C)ccc1OC(=O)c1ccccc1	?	i	i	-7%	i	18µM*
COc1ccc2cc1Oc1cc3c(cc1OC)CC[N+](C)(C)[C@H]3Cc1ccc(cc1)Oc1c(OC)c(OC)cc3c1[C@@H](C2)[N+](C)(C)CC3	·	i	·	6%	·	·
CCOC(=O)C1=C(C)NC(=S)N(C(C)=O)C1c1ccc(OC)c(OC)c1 (centres undefined)	?	?	i	-9%	i	?
O=S(=O)(NCC1CCCO1)c1ccc(Cl)c2ccccc12 (centres undefined)	1%	i	i	·	?	0%
CC(OC(=O)c1ccc(F)cc1)C(=O)Nc1nc(-c2cccc([N+](=O)[O-])c2)cs1 (centres undefined)	9%	i	i	9%	21µM*	15%
CCOC(=O)c1c(C)[nH]c(C)c1S(=O)(=O)N1CCCC(C(=O)NCc2ccc(Cl)cc2)C1 (centres undefined)	·	i	i	1%	?	·
O=C(Nc1ccc(Cl)cc1)Nc1cccc(C(=O)O)c1	5%	i	i	8.9µM*	i	-2%
COc1ccc(/C=N/Nc2cc(C)nc3ccc(OC)cc23)c(OC)c1	23µM*	·	?	?	?	5.2µM*
